# Screening data: PubChem, National Center for Advancing Translational Sciences (NCATS)
# Pol eta inh-1: qHTS for Inhibitors of Polymerase Eta; DNA polymerase eta (Homo sapiens), Q9Y253; recombinant Pol eta, fluorescent DNA replication assay; Potency, µM (top dose mostly 114 µM), usual class: inhibitors; 1.2% of 390,000 active; AID 588591, 2011
# Target sequence (Q9Y253 whole entry, looked up): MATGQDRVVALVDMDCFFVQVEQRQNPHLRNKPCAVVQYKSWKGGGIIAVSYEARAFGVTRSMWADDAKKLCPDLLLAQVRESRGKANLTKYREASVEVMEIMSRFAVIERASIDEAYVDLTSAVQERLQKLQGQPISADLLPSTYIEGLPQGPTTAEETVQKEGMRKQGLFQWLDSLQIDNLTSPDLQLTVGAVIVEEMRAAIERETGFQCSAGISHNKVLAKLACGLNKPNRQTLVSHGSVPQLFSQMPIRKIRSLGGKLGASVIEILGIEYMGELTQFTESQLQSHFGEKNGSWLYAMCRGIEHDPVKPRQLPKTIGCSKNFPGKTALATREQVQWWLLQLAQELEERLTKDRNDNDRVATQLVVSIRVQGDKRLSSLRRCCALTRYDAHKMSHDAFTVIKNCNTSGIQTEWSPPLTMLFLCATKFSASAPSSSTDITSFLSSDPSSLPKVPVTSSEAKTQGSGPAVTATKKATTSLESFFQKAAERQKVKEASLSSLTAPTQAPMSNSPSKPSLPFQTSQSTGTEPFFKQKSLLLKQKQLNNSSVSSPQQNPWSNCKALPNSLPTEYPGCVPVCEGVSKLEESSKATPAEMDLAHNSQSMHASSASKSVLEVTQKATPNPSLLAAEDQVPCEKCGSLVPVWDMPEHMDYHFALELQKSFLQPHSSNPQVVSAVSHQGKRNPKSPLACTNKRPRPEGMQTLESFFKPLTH
#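 Pol eta (10 nM) was preincubated with compounds for 15 min at room temperature, after which fluorescent replication substrate (50 nM final) was added to start the reaction. Fluorescence was read kinetically at 0 and 10 min.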
# Pol beta inh: qHTS Assay for Inhibitors of DNA Polymerase Beta. Pol beta primer extension/strand displacement, fluorescence kinetic. Potency, µM (highest dose often 114 µM), most hits filed as inhibitors. P06746. 1.3% of 340,000 active
#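 Pol beta (10 nM) and compounds were preincubated 15 min at room temperature, then 50 nM substrate (final) started primer extension/strand displacement. Reads were taken at 0 and 10 min; concentration-response data were fitted to a four-parameter Hill equation.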
# Pol kappa inh: qHTS for Inhibitors of Polymerase Kappa | 0.53% of 400,000 active | Potency, µM (titrated, usually from 107 µM), usual class: inhibitors | purified Pol kappa, fluorescent DNA synthesis assay, 10 min
#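 Kinetic fluorescence readout at 0 and 10 min followed reaction start with substrate at 50 nM final. Beforehand, enzyme (10 nM Pol kappa) stood 15 min with compound at room temperature; buffer-only wells were negative controls.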
# Pol iota inh: qHTS for Inhibitors of Polymerase Iota. Potency, µM (doses to about 115 µM), usual class: inhibitors. AID 588590, 2011. 1% of 390,000 active. Pol iota fluorescent replication assay, 10 min
#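 Pol iota at 10 nM preincubated 15 min with compounds at room temperature; reaction started with fluorescent substrate, 50 nM final. Fluorescence read kinetically at 0 and 10 min; buffer-only wells as negative control.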
# WRN helicase inh-1: qHTS for Inhibitors of WRN Helicase. WRN helicase unwinding, fluorescent forked duplex, kinetic. Potency, µM (doses to about 114 µM), hits mostly inhibitors. 0.46% of 360,000 active; further: nearly all actives have a fitted effect of over 55% in size
#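 Screening of the MLSMR collection measured strand separation of a quenched forked DNA duplex (100 nM) by 20 nM WRN with 2 mM ATP, all final. Compounds were preincubated with enzyme 15 min at room temperature.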
# PI5P4K alpha inh: qHTS for Inhibitors of phosphatidylinositol 5-phosphate 4-kinase (PI5P4K); max response, %; 1.2% of 330,000 active; PI5P4Kalpha enzyme, ADP-Glo luminescence, 60 min; stronger effect = lower value; AID 652105, 2013; active means max response of -50% or lower; inconclusive means between -30% and -50%; inactive means -30% or higher; further: value at the top dose of about 77 µM
#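 PI5P4Kalpha ADP-Glo assay; 5 microM ATP final; 60 min RT reaction; HEPES pH 7.4/EGTA/CHAPS, 5% DMSO; controls lacking substrate or enzyme; luminescent end-point.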
# TbPGK inh: qHTS for inhibitors of Phosphogylcerate Kinase: Hit Validation Screen; shares compounds with Pol kappa inh; TbPGK coupled GAPDH assay, Kinase-Glo luminescence; Potency, µM (top dose mostly 57.5 µM), usual class: inhibitors; 79% of 500 active; AID 686980, 2013; further: nearly all actives have a fitted effect of over 65% in size
# Pol iota confirm: qHTS for Inhibitors of Polymerase Iota: Confirmatory Assay for Cherry-picked Compounds. 77% of 1,500 active. shares compounds with Pol kappa inh. Pol iota primer extension, TAMRA/BHQ fluorescence. Potency, µM, actives largely listed as inhibitors
# Pol eta inh-2: qHTS for Inhibitors of Polymerase Eta: Confirmatory Assay for Cherry-picked Compounds; Potency, µM, hits mostly inhibitors; shares compounds with Pol eta inh-1; 64% of 2,600 active; AID 720502, 2013; Pol eta primer extension, TAMRA/BHQ fluorescence, 10 min
# WRN helicase inh-2: qHTS for Inhibitors of WRN Helicase: Confirmatory Assay for Cherry-picked Compounds | shares compounds with WRN helicase inh-1 | WRN helicase DNA unwinding, fluorescence kinetic | Potency, µM (highest dose often 57.1 µM), hits mostly inhibitors | 63% of 610 active | AID 720497, 2013; further: nearly all actives have a fitted effect of over 65% in size
# TO DNA binding: qHTS for Inhibitors of WRN Helicase: Thiazole Orange DNA Binding Counterscreen; shares compounds with WRN helicase inh-1; thiazole orange DNA binding displacement, fluorescence; Potency, µM (doses to about 57.1 µM), most hits filed as inhibitors; 10% of 610 active;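 further: drop in dye fluorescence marks compound binding to DNA; nearly all actives have a fitted effect of over 60% in size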
# BLM helicase inh: qHTS for Inhibitors of WRN Helicase: BLM Helicase Counterscreen for WRN Inhibitors; shares compounds with WRN helicase inh-1; Recombinant BLM helicase DNA unwinding, red fluorescence; Potency, µM (titrated, usually from 57.1 µM), most hits filed as inhibitors; 60% of 610 active; AID 720503, 2013; further: nearly all actives have a fitted effect of over 60% in size
# Numbers stand for hits; – = inactive; ? = inconclusive; · = no result shown. This is a sample that favours compounds with a hit; in the whole collection about 2.8% have one here. Unless noted, the call rests on the fitted dose curve; in most records, active means well fitted curve in the direction sought with a large enough effect; inconclusive means small, poorly fitted or top-dose-only effect, or another doubt; inactive means no such curve, though single readings can be large; an effect the other way counts as inactive or inconclusive.
SMILES,Pol eta inh-1,Pol beta inh,Pol kappa inh,Pol iota inh,WRN helicase inh-1,PI5P4K alpha inh,TbPGK inh,Pol iota confirm,Pol eta inh-2,others
Cc1ccc(N2C(=O)NC(=O)/C(=C/c3cnn(-c4ccc(C)cc4)c3)C2=O)cc1,–,–,–,–,–,–,·,·,·,
COc1cc(-c2oc3cc(O)cc(O)c3c(=O)c2O)ccc1O,·,·,?,–,·,·,·,·,·,
Cc1cc(/C=C2\C(=O)NC(=O)N(c3ccccc3F)C2=O)c(C)n1-c1cc(C(=O)O)cc(C(=O)O)c1,3.16µM,10µM,?,?,39.8µM,-78.1,?,18.9,7.57,WRN helicase inh-2=?;TO DNA binding=–;BLM helicase inh=–
CNNC,·,·,–,·,·,·,·,·,·,
CC(N)[C@H](O)c1ccc(O)c(O)c1 (stereo not given in full),3.16µM,1.78µM,2.99µM,2.51µM,·,·,·,15,37.9,
Cc1ccc(N2C(=O)NC(=O)/C(=C/c3ccoc3)C2=O)cc1,3.16µM,?,22.4µM,7.94µM,31.6µM,-82.9,0.919µM,11.9,16.9,
CCc1ccccc1N1C(=O)NC(=O)/C(=C\c2cc(C)n(C)c2C)C1=O,–,–,–,–,–,–,·,·,·,
